# In the supplement of paper PMC6555819:
# Columns and labels:
# Assay in all cases: PBM binding z-score (relative to random genomic background probes); higher = stronger binding; sequences stand for … in GC…GCGATTGACAGCGTAGAATGAAGG
# [1] = tested on: FXR:RXRa (NR concentration 270 nM, RXRa partner concentration 90 nM)
# Outline: (§1)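 Scanned fluorescence from custom Agilent 4×180K protein-binding microarrays was regression-normalized. Binding z-scores use random background probes as reference. Ligand-free nuclear receptor dimers were incubated on the arrays for 1 h and detected with antibodies against each partner (one per run).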
# [2] = tested on: LXRa:RXRa (NR concentration 270 nM, RXRa partner concentration 90 nM)
# Outline: as §1
# [3] = tested on: LXRa homodimer (NR concentration 270 nM)
# Outline: as §1
# [4] = tested on: LXRb:RXRa (NR concentration 270 nM, RXRa partner concentration 90 nM)
# Outline: as §1
# [5] = tested on: LXRb homodimer (NR concentration 270 nM)
# Outline: as §1
# [6] = tested on: PPARa:RXRa (NR concentration 270 nM, RXRa partner concentration 90 nM)
# Outline: as §1
# [7] = tested on: PPARg:RXRa (NR concentration 180 nM, RXRa partner concentration 90 nM)
# Outline: as §1
# [8] = tested on: PPARg:RXRa 270nM:90nM, anti-RXR (NR concentration 270 nM, RXRa partner concentration 90 nM)
# Outline: as §1
# [9] = tested on: PPARg:RXRa 30nM:10nM, anti-RXR (NR concentration 30 nM, RXRa partner concentration 10 nM)
# Outline: as §1
# [10] = tested on: PPARg:RXRa 90nM:30nM, anti-RXR (NR concentration 90 nM, RXRa partner concentration 30 nM)
# Outline: as §1
sequence,measurement,setting,value
GCTGCTAGGTCAAGTGATGGTCAGCTAAAGCTCG,PBM binding z-score,[1],4.09
same,PBM binding z-score,[2],3.01
same,PBM binding z-score,[3],0.152
same,PBM binding z-score,[4],1.9
same,PBM binding z-score,[5],-0.0819
same,PBM binding z-score,[6],3.57
same,PBM binding z-score,[7],2.46
same,PBM binding z-score,[8],3.13
same,PBM binding z-score,[9],0.591
same,PBM binding z-score,[10],2.12
TCTTGTAGATCAAGCAGCTTAAGAAAGCCTGAGT,PBM binding z-score,[1],-0.352
same,PBM binding z-score,[2],-0.169
same,PBM binding z-score,[3],-0.373
same,PBM binding z-score,[4],-0.0264
same,PBM binding z-score,[5],-0.791
same,PBM binding z-score,[6],0.29
same,PBM binding z-score,[7],-0.61
same,PBM binding z-score,[8],1.03
same,PBM binding z-score,[9],2.17
same,PBM binding z-score,[10],1.5
ACTATTAGTTGACTTAGCGCAACCGATACGACGC,PBM binding z-score,[1],-0.246
same,PBM binding z-score,[2],-0.156
same,PBM binding z-score,[3],0.033
same,PBM binding z-score,[4],-0.0894
same,PBM binding z-score,[5],0.667
same,PBM binding z-score,[6],-0.285
same,PBM binding z-score,[7],0.811
same,PBM binding z-score,[8],0.137
same,PBM binding z-score,[9],0.148
same,PBM binding z-score,[10],0.0233
TCTCGGAGTACACGAAAGGTCAGAGCTCGACATC,PBM binding z-score,[1],2.31
same,PBM binding z-score,[2],3.69
same,PBM binding z-score,[3],2.03
same,PBM binding z-score,[4],3.2
same,PBM binding z-score,[5],-0.426
same,PBM binding z-score,[6],3.55
same,PBM binding z-score,[7],1.78
same,PBM binding z-score,[8],3.53
same,PBM binding z-score,[9],2.52
same,PBM binding z-score,[10],3.11
CAGCCTAGGTCAGGGCGAGTATAGGAGGAACGTT,PBM binding z-score,[1],1.8
same,PBM binding z-score,[2],0.876
same,PBM binding z-score,[3],-0.437
same,PBM binding z-score,[4],0.505
same,PBM binding z-score,[5],-1.08
same,PBM binding z-score,[6],2.07
same,PBM binding z-score,[7],1.03
same,PBM binding z-score,[8],1.29
same,PBM binding z-score,[9],0.157
same,PBM binding z-score,[10],0.783
GGAACGAGGGAAAAGTTGATAGCATCTGTCGACG,PBM binding z-score,[1],-0.286
same,PBM binding z-score,[2],-0.349
same,PBM binding z-score,[3],-0.321
same,PBM binding z-score,[4],-0.59
same,PBM binding z-score,[5],-0.568
same,PBM binding z-score,[6],1.15
same,PBM binding z-score,[7],2.04
same,PBM binding z-score,[8],3.68
same,PBM binding z-score,[9],1.71
same,PBM binding z-score,[10],3.49
CGTCCAAGGTCAGAGAGGTCAGTTAATGCCGAGT,PBM binding z-score,[1],6.19
same,PBM binding z-score,[2],5.39
same,PBM binding z-score,[3],3.93
same,PBM binding z-score,[4],4.99
same,PBM binding z-score,[5],0.784
same,PBM binding z-score,[6],4.72
same,PBM binding z-score,[7],3.34
same,PBM binding z-score,[8],4.09
same,PBM binding z-score,[9],0.894
same,PBM binding z-score,[10],2.9
CGTCCAAGGTCAAAGGTTAGTGAAGAGATGACGG,PBM binding z-score,[1],7.74
same,PBM binding z-score,[2],5.92
same,PBM binding z-score,[3],1.42
same,PBM binding z-score,[4],5.09
same,PBM binding z-score,[5],1.54
same,PBM binding z-score,[6],6.47
same,PBM binding z-score,[7],8.94
same,PBM binding z-score,[8],7.84
same,PBM binding z-score,[9],7.41
same,PBM binding z-score,[10],8.3
ATATGTAGGTTACATCCGGGTCATTCATGCTATG,PBM binding z-score,[1],2.21
same,PBM binding z-score,[2],4.15
same,PBM binding z-score,[3],1.59
same,PBM binding z-score,[4],3.05
same,PBM binding z-score,[5],0.928
same,PBM binding z-score,[6],4.55
same,PBM binding z-score,[7],6.16
same,PBM binding z-score,[8],5.07
same,PBM binding z-score,[9],2.55
same,PBM binding z-score,[10],4.45
GATACAGGGTCCGCTAGAGGCCAGAGTATGGAAA,PBM binding z-score,[1],-0.588
same,PBM binding z-score,[2],-0.752
same,PBM binding z-score,[3],-0.713
same,PBM binding z-score,[4],-1.11
same,PBM binding z-score,[5],-1.38
same,PBM binding z-score,[6],-0.848
same,PBM binding z-score,[7],0.112
same,PBM binding z-score,[8],-0.726
same,PBM binding z-score,[9],-0.417
same,PBM binding z-score,[10],-1.24
CGAACTAGGTCATTGACAGGATAGTGAATAGTAA,PBM binding z-score,[1],4.3
same,PBM binding z-score,[2],2.82
same,PBM binding z-score,[3],0.355
same,PBM binding z-score,[4],2.01
same,PBM binding z-score,[5],-0.145
same,PBM binding z-score,[6],4.83
same,PBM binding z-score,[7],7.71
same,PBM binding z-score,[8],6.36
same,PBM binding z-score,[9],3.54
same,PBM binding z-score,[10],5.85
TCGAGTAGCTTAGTCGGGGCATTCAGCCAACATA,PBM binding z-score,[1],-0.445
same,PBM binding z-score,[2],-0.555
same,PBM binding z-score,[3],-0.699
same,PBM binding z-score,[4],-0.343
same,PBM binding z-score,[5],-0.785
same,PBM binding z-score,[6],-0.102
same,PBM binding z-score,[7],-0.707
same,PBM binding z-score,[8],-0.0775
same,PBM binding z-score,[9],0.66
same,PBM binding z-score,[10],0.255
ATCCCTAGGTAAAGTTCAGTGAAAGATCGATAGA,PBM binding z-score,[1],0.939
same,PBM binding z-score,[2],1.71
same,PBM binding z-score,[3],1.52
same,PBM binding z-score,[4],1.19
same,PBM binding z-score,[5],0.53
same,PBM binding z-score,[6],1.8
same,PBM binding z-score,[7],2.37
same,PBM binding z-score,[8],3.48
same,PBM binding z-score,[9],1.57
same,PBM binding z-score,[10],3.25
TCATATAGGTAAAAGGTGACAGTCGGTGTGGTAA,PBM binding z-score,[1],1.88
same,PBM binding z-score,[2],1.46
same,PBM binding z-score,[3],-0.178
same,PBM binding z-score,[4],1.61
same,PBM binding z-score,[5],0.00468
same,PBM binding z-score,[6],5.19
same,PBM binding z-score,[7],9.43
same,PBM binding z-score,[8],8.82
same,PBM binding z-score,[9],8.45
same,PBM binding z-score,[10],9.66
CAAACTAGGTCAAGGACAAAGTCGGTTTGTGCCA,PBM binding z-score,[1],3.65
same,PBM binding z-score,[2],2.54
same,PBM binding z-score,[3],0.38
same,PBM binding z-score,[4],1.43
same,PBM binding z-score,[5],0.178
same,PBM binding z-score,[6],4.59
same,PBM binding z-score,[7],7.75
same,PBM binding z-score,[8],6.74
same,PBM binding z-score,[9],4.87
same,PBM binding z-score,[10],6.38
CCCACTGGGCCAAAAAGGTCATTGATGCCGATAA,PBM binding z-score,[1],3.49
same,PBM binding z-score,[2],4.24
same,PBM binding z-score,[3],3.22
same,PBM binding z-score,[4],4.01
same,PBM binding z-score,[5],0.236
same,PBM binding z-score,[6],4.45
same,PBM binding z-score,[7],3.06
same,PBM binding z-score,[8],4.19
same,PBM binding z-score,[9],1.38
same,PBM binding z-score,[10],3.23
ACTAGCATGCCAAGGGTCACTCAAGATTAGTCCG,PBM binding z-score,[1],2.51
same,PBM binding z-score,[2],2.97
same,PBM binding z-score,[3],0.285
same,PBM binding z-score,[4],2.95
same,PBM binding z-score,[5],0.101
same,PBM binding z-score,[6],4.14
same,PBM binding z-score,[7],5.14
same,PBM binding z-score,[8],6.08
same,PBM binding z-score,[9],3.82
same,PBM binding z-score,[10],6.39
CCTAGGTGGTCAGGAGGTCACACACCGGATATGA,PBM binding z-score,[1],3.9
same,PBM binding z-score,[2],3.3
same,PBM binding z-score,[3],1.72
same,PBM binding z-score,[4],3.05
same,PBM binding z-score,[5],0.062
same,PBM binding z-score,[6],3.95
same,PBM binding z-score,[7],3.45
same,PBM binding z-score,[8],3.53
same,PBM binding z-score,[9],1.29
same,PBM binding z-score,[10],3.03
TTACCAAAGTGAGCTGAGGTCGTTGATCCAACTC,PBM binding z-score,[1],0.648
same,PBM binding z-score,[2],0.0425
same,PBM binding z-score,[3],-0.525
same,PBM binding z-score,[4],0.222
same,PBM binding z-score,[5],-1.12
same,PBM binding z-score,[6],0.635
same,PBM binding z-score,[7],-0.509
same,PBM binding z-score,[8],-0.168
same,PBM binding z-score,[9],0.0696
same,PBM binding z-score,[10],-0.371
AGAATGAGGTTAAGATCAAGGAAACAGAATACAT,PBM binding z-score,[1],1.93
same,PBM binding z-score,[2],1.78
same,PBM binding z-score,[3],0.0429
same,PBM binding z-score,[4],1.71
same,PBM binding z-score,[5],-0.221
same,PBM binding z-score,[6],3.67
same,PBM binding z-score,[7],2.49
same,PBM binding z-score,[8],2.3
same,PBM binding z-score,[9],0.939
same,PBM binding z-score,[10],1.76
CCTACTGGGCCACGAAAGGTCATTTATTCAGTGA,PBM binding z-score,[1],3.85
same,PBM binding z-score,[2],5.32
same,PBM binding z-score,[3],6.04
same,PBM binding z-score,[4],4.6
same,PBM binding z-score,[5],1.31
same,PBM binding z-score,[6],4.47
same,PBM binding z-score,[7],4.58
same,PBM binding z-score,[8],4.66
same,PBM binding z-score,[9],1.87
same,PBM binding z-score,[10],4.02
CCTACTGGGCGAAAGGTCATTGATTCCAATGCTC,PBM binding z-score,[1],4.47
same,PBM binding z-score,[2],4.72
same,PBM binding z-score,[3],3.02
same,PBM binding z-score,[4],4.35
same,PBM binding z-score,[5],0.417
same,PBM binding z-score,[6],5.92
same,PBM binding z-score,[7],11
same,PBM binding z-score,[8],9.6
same,PBM binding z-score,[9],9.1
same,PBM binding z-score,[10],11.6
CCTCGGTGGACAACAGGAGGTCAGAGCTGCCAGA,PBM binding z-score,[1],0.578
same,PBM binding z-score,[2],1.81
same,PBM binding z-score,[3],1.76
same,PBM binding z-score,[4],1.05
same,PBM binding z-score,[5],-0.647
same,PBM binding z-score,[6],1.67
same,PBM binding z-score,[7],0.123
same,PBM binding z-score,[8],0.139
same,PBM binding z-score,[9],-0.911
same,PBM binding z-score,[10],-0.207
